PubChem BioAssay (NCATS)
Results filed as inconclusive are left out. The source made the active and inactive calls. Calls come from the whole dose curve; as a rule, active = well fitted inhibition curve with a large enough effect; inconclusive = small, poorly fitted or top-dose-only effect; inactive = flat fitted curve, though single readings scatter.

Columns and labels:
Experiment in all cases: qHTS profiling for inhibitors of Plasmodium falciparum proliferation (AID 504749); note: nearly all actives have a fitted effect of over 60% in size
Details in all cases: P. falciparum in erythrocytes, SYBR Green DNA, 72 h
PAD = tested on: PAD
How it was run: (§1)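 P. falciparum-infected erythrocytes (0.3% parasitemia, 2.5% hematocrit final) were exposed to compounds for 72 h at 37 C in 5% CO2, then lysed with SYBR Green buffer overnight at room temperature; parasite DNA fluorescence was normalized to artemisinin and DMSO controls.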

PC15 = tested on: PC15
How it was run: as §1

PC26 = tested on: PC26
How it was run: as §1

SC27B = tested on: SC27B
How it was run: as §1

TAB109 = tested on: TAB109
How it was run: as §1

TAB113 = tested on: TAB113
How it was run: as §1

TAB165 = tested on: TAB165
How it was run: as §1

W2 = tested on: W2
How it was run: as §1

PC49 = tested on: PC49
How it was run: as §1

Measured: Potency
Potency is the fitted concentration of half-maximal effect.

CC[C@]1(O)CC2CN(CCc3c([nH]c4ccccc34)[C@@](C(=O)OC)(c3cc4c(cc3OC)N(C)[C@H]3[C@@](O)(C(=O)OC)[C@H](OC(C)=O)[C@]5(CC)C=CCN6CC[C@]43[C@@H]65)C2)C1 (some centres not stated)
active: PAD 4470 nM | PC15 5010 nM | PC26 1690 nM | SC27B 3550 nM | TAB109 1000 nM | TAB113 3980 nM | TAB165 2000 nM | W2 478 nM

CC(=O)O[C@H]1C(=O)[C@@]2(C)[C@H]([C@H](OC(=O)c3ccccc3)[C@]3(O)C[C@H](OC(=O)[C@H](O)[C@@H](NC(=O)c4ccccc4)c4ccccc4)C(C)=C1C3(C)C)[C@]1(OC(C)=O)CO[C@@H]1C[C@@H]2O
active: PAD 708 nM | PC15 1410 nM | PC26 536 nM | PC49 2000 nM | SC27B 1260 nM | TAB109 355 nM | TAB113 1260 nM | TAB165 282 nM | W2 169 nM
